# Compound activity deposited in PubChem BioAssay by National Center for Advancing Translational Sciences (NCATS).
# Rows were chosen to be rich in hits. Some 9.2% of all compounds tested hit in one or more screens of this group.
# ELG1 genotox: inducers of genotoxicity in HEK293T ELG1-luciferase cells. HEK293T ELG1-luciferase reporter, luminescence, 16 h. Potency, µM (titrated, usually from 46 µM), without a hit: at the highest dose activity change, positive = activation, usual class: activators. actives 1.3% (n = 330,000); further: % of control where 0% means no effect; nearly all actives have a fitted effect of over 60% in size
#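 Cells (2,000/well) expressing the ELG1-luciferase fusion are dosed by pin tool and kept 16 hr at 37 °C, 5% CO2. Signal comes from ONE-Glo luciferase reagent after 30 min at room temperature.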
# FLuc modulator: counter-screen for miR-21 project: firefly luciferase inhibitors or activators | purified FLuc, Km substrates, luminescence inhibition | Potency, µM (highest dose often 57.5 µM), inactives show top-dose activity change, negative = inhibition, hits mostly inhibitors | actives 6.9% (n = 360,000);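 further: plate controls were vehicle for no effect and reference inhibitor for full effect; nearly all actives have a fitted effect of over 55% in size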
# Target sequence (P08659 whole entry, looked up): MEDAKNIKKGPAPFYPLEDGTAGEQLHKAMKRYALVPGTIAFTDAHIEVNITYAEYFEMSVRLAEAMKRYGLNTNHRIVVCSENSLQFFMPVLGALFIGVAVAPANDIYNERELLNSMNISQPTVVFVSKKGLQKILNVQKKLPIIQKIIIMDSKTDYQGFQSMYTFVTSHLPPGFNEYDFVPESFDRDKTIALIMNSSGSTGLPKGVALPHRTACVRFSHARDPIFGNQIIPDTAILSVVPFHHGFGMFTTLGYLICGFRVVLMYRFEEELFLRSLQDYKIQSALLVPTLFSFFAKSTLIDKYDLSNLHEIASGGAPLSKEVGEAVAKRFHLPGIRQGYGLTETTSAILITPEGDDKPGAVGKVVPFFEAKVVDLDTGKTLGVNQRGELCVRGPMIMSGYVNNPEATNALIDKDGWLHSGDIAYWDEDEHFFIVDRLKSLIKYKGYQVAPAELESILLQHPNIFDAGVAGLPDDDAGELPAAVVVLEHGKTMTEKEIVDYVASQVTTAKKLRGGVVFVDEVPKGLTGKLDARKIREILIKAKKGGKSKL
#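 Biochemical qHTS of compounds, final roughly 60 µM downward over six points, against 10 nM purified firefly luciferase using Km concentrations of substrates (10 uM D-luciferin, 10 uM ATP) in Tris acetate pH 7.5 buffer; luminescence output.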
# NPC1 promoter act: activators of NPC1 promoter; Huh7 NPC1 promoter luciferase reporter, 24 h; Potency, µM (series often up to 9.22 µM), inactives show at the top dose activation, actives largely listed as activators; actives 2.4% (n = 320,000); further: % of control where 0% means no effect; nearly all actives have a fitted effect of over 60% in size
#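 Huh7 cells stably carrying NPC1 promoter–luciferase, plated in Opti-MEM with 10% FBS for 2 h, were exposed to compound in DMSO for 24 h at 37 °C; luciferase reagent was added for 10 min and luminescence read.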
# Rab9 promoter act: activators of Rab9 promoter. Huh7 Rab9 promoter-luciferase reporter, luminescence, 24 h. Potency, µM (highest dose often 9.22 µM), inactives show at the highest dose activation, negative = inhibition, hits mostly activators. AID 485297. actives 2.8% (n = 320,000); further: % of control where 0% means no effect; nearly all actives have a fitted effect of over 60% in size
#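 Rab9 promoter-driven luciferase in stably transfected Huh7 cells; 1500 cells/well rested 2 h, exposed to compound in DMSO for 24 h at 37 °C, 5% CO2. Luminescence read 10 min after adding luciferase reagent at ambient temperature.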
# ELG1 repair inh: blocks ELG1-dependent DNA repair in HEK293T cells; HEK293T ELG1-luciferase reporter, luminescence, 16 h; DNA damage induced by 5-fluorouridine; Potency, µM (doses to about 46.1 µM), without a hit: top-dose activity change, negative = inhibition, actives largely listed as inhibitors; actives 2.3% (n = 330,000); AID 504467; further: on the % scale 0 is the no-effect control and ±100 the full control effect; nearly all actives have a fitted effect of over 55% in size
#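 Overnight (16 hr) co-exposure of 2,000 cells/well to 5-fluorouridine and compound at 37 °C preceded detection. Luciferase was quantified via ONE-Glo luminescence; loss of signal denotes inhibition.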
# SMN2 splice up: SMN2 splice variant enhancement | actives 2.8% (n = 210,000) | HEK293 SMN2-luciferase splicing reporter, luminescence, 30-36 h | Potency, µM (series often up to 46.1 µM), for the others: at the top dose activity change, positive = activation, hits mostly activators; further: % of control where 0% means no effect; nearly all actives have a fitted effect of over 55% in size
#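 HEK293 cells carry an SMN2 minigene-luciferase reporter in which exon 7 inclusion puts luciferase in frame. Cells were seeded at 2000 cells/well, attached for 10-12 hours, then exposed to compounds for 30-36 hours at 37C before ONE-Glo luminescence.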
# Numbers without * were called inactive; ? = inconclusive; / = no result given; [ ] = dose if it differs, or a comment. The call rests on the fitted dose curve; in most records, active means well fitted curve in the direction sought with a large enough effect; inconclusive means small, poorly fitted or top-dose-only effect, or another doubt; inactive means no such curve, though single readings can be large; an effect the other way counts as inactive or inconclusive. Potency means the concentration at half of the fitted maximal effect.
SMILES,ELG1 genotox,FLuc modulator,NPC1 promoter act,Rab9 promoter act,ELG1 repair inh,SMN2 splice up
CCOc1ccc(NC(=O)C(=S)NC2CCCCC2)cc1,?,13µM*,?,?,?,?
CCCOC(=O)c1cc2c(cn1)[nH]c1ccccc12,/,/,/,/,/,28µM*
COc1ccc(N2C(=O)CS(=O)C(c3ccccc3)C2=O)cc1 (stereo unspecified),14%,24µM*,12%,12%,15%,4%
CN1C(=O)C(=Cc2ccc(SC3CCCCC3)o2)C(=O)N(C)C1=O,15%,17µM*,-4%,-1%,15%,-13%
CN1C(=O)c2ccccc2Sc2ccc(C(=O)N3CCC4(CC3)OCCO4)cc21,6%,1%,0%,-1%,9%,-19%
O=P(Nc1ccccc1)(Nc1ccccc1)Oc1ccc(Cl)cc1,-8%,-1%,0%,2%,?,28%
Cc1cc(C(=O)Nc2ccc3c(c2)OCCO3)nn1C(C)(C)C,?,7.6µM*,4.5µM*,3.5µM*,?,/
CC1=C/C(=N\NC(=S)NCCc2ccccc2)CC(C)(C)C1,13%,21µM*,25%,29%,?,?
CC(C)(C)c1ccc(C(=O)Nc2ccc(Cl)cc2C(=O)c2ccccc2)cc1,/,-5%,/,/,/,-16%
CN(C)C(=O)Oc1c(Cl)cc(Cl)c2ccccc12,2%,0%,-2%,12%,0%,2%
CC(=O)OC1C[C@H](O[C@@H]2C(O)C[C@H](O[C@@H]3C(O)C[C@@H](OC4CC[C@]5(C)C(CCC6C5CC(O)[C@@]5(C)C(C7=CC(=O)OC7)CC[C@@]65O)C4)OC3C)OC2C)O[C@H](C)[C@H]1O[C@H]1OC(CO)C(O)C(O)C1O (stereo partly specified),/,/,/,/,/,-71%
Nc1ccccc1C(=O)OCCc1ccccc1,?,1.9µM*,1.1µM*,0.79µM*,?,14µM*
O=C1NO[C@@H]2CN[C@@H](C(=O)O)[C@H]12,/,/,/,/,/,-4%
CCN1CCN(c2nc3ccccc3s2)CC1,?,11µM*,2.2µM*,2µM*,?,11µM*
COc1ccccc1N(CC(=O)NC1CCCC1)C(=O)c1cnn(C(C)C)c1,11%,15µM*,?,?,?,?
COc1ccc(N=Cc2c(O)n(C)c(=O)n(C)c2=O)cc1,13%,13µM*,4%,3%,-6%,/
CC12CC[C@H]3[C@@H](CCC4(O)C[C@H](O)CCC34/C=N/NC(=O)c3ccccc3O)C1(O)CCC2C1=CC(=O)OC1 (stereo partly specified),-13%,27µM*,7%,-8%,?,/
CN(C)c1ccc(C(=O)N/N=C/C23CC[C@@H](O)CC2(O)CC[C@@H]2[C@@H]3CCC3(C)C(C4=CC(=O)OC4)CCC23O)cc1 (stereo partly specified),-15%,4%,-12%,-34%,8.2µM*,/
Cc1cc(/C=C2/C(=O)NC(=O)N(Cc3ccco3)C2=O)c(C)n1-c1ccccc1,6%,5.4µM*,1%,0%,11%,-28%
CCN(CC)c1ccc(N=Cc2c(O)n(-c3ccccc3C)c(=O)[nH]c2=O)cc1,3%,?,0%,-2%,0%,0%
COc1ccc(-n2nc(C(=O)NCC(=O)N3CCC4(CC3)OCCO4)c3ccccc3c2=O)cc1Cl,12%,1.2µM*,?,?,?,/
CC(c1nccs1)N(C)C(=O)c1cn(Cc2cccc3ccccc23)nn1 (stereo unspecified),14%,?,?,?,?,/
CCC(=NCc1cc(OC)cc(OC)c1)c1c(O)n(C)c(=O)n(C)c1=O,-17%,8%,-6%,-25%,21µM*,-45%
COC(=O)c1nc(-c2ccc3c(n2)C(=O)C(N)=C(OC)C3=O)c(N)c(-c2ccc(OC)c(OC)c2O)c1C,-13%,0%,-33%,-35%,2.1µM*,/
O=C(c1ccc(F)cc1)C(Cc1ccccc1)N1CCCCC1 (stereo unspecified),16%,19µM*,16%,?,?,29%
SMILES,ELG1 genotox,FLuc modulator,NPC1 promoter act,Rab9 promoter act,ELG1 repair inh,SMN2 splice up
CC(=O)OC(CC(=O)O)C[N+](C)(C)C (stereo unspecified),-6%,5%,-2%,-7%,18µM*,13µM*
Cc1ccc(NC(=[OH+])c2cc3ccccc3cc2O)c(C)c1.Cc1ccc(NC(=[OH+])c2cc3ccccc3cc2O)c(C)c1.[Ni],/,/,/,/,/,23%[9.22 µM]
CCC(=Nc1ccc(OC)cc1OC)c1c(O)n(C)c(=O)n(C)c1=O,-5%,-4%,6%,-11%,?,-59%
O=[As](O)(O)c1ccc(N=Nc2ccc(O)cc2)cc1,2%,13µM*,0%,-2%,2%,-1%[9.22 µM]
Cc1ccnc(-n2c(C)cc(C=C3C(=O)N(C)C(=S)N(C)C3=O)c2C)c1,8%,19µM*,1%,-2%,0%,-3%
O=c1nc(/C=C/c2ccc(Cl)cc2Cl)cc(C(F)(F)F)[nH]1,-4%,11µM*,1%,0%,15%,/
O=S(=O)(O)/C(=C\c1ccccc1)c1ccccc1 (tested in a mixture with another compound),/,/,/,/,/,-7%[9.22 µM]
C[C@H]1CC[C@@]2(NC1)O[C@@H]1C[C@@H]3[C@@H]4CC=C5C[C@@H](O)CC[C@]5(C)[C@@H]4CC[C@]3(C)[C@H]1[C@@H]2C,/,/,/,/,/,-3%[9.22 µM]
O=C(CN1CCN(Cc2ccc(Cl)cc2)C1=O)N1CCC2(CC1)OCCO2,-1%,13%,-2%,-3%,-8%,-7%
CN(C)c1ccc(/C=C2/C(=N\O)C3CCN2CC3)cc1,?,19µM*,?,2.8µM*,?,/
O=C(Nc1ccccc1)Oc1ccccc1,4%,-11%,-3%,1%,21%,25%
O=C(O)c1ccc(-n2c(O)c(/C=C3\C=Nc4ccccc43)c(=O)[nH]c2=O)cc1,0%,19µM*,2%,-4%,-2%,/
COC(=O)C12CC3=CC(CC3=O)Cc3ccccc3[C@@H]1CNC2=O (stereo partly specified),/,/,/,/,/,3%
Cc1cccc(N2C(=O)NC(=O)/C(=C/c3ccc(-c4ccc(C(=O)O)c(Cl)c4)o3)C2=O)c1,10%,6µM*,-6%,-2%,10%,13%
Cc1ccc(-c2nn3c(C)nnc3c3ccccc23)cc1S(=O)(=O)NCCO,?,0%,-1%,0%,?,?
C=C[C@H](Cc1ccccc1)N(Cc1ccccc1)S(=O)(=O)N(Cc1ccccc1)[C@H](C=C)Cc1ccccc1,-1%,/,/,/,?,/
COC1CC(OC2CCC3(C)C(CCC4C3CCC3(C)C(C5=CC(=O)OC5)C(OC(C)=O)CC43O)C2)OC(C)C1OC1OC(COC2OC(CO)C(O)C(O)C2O)C(O)C(O)C1O (stereo unspecified),-11%,-3%,-44%,-42%,2.9µM*,/
CCN(CC)S(=O)(=O)c1ccc(NN=C(C#N)C#N)cc1,-20%,?,1%,-7%,?,/
